Reference: PubChem BioAssay (NCATS)
“And” between values parts separate entries of the source, which are not always exact repeats. Identical values can stand only once. Results filed as inconclusive are left out. A call without a number means that no potency is given here. Values without a mark were called inactive. The source made the active and inactive calls. The call rests on the fitted dose curve; in most records, active means well fitted inhibition curve with a large enough effect; inconclusive means small, poorly fitted or top-dose-only effect; inactive means flat fitted curve, though single readings scatter.

Legend:
CRL-7250 = normal cell line; experiment: Cytotoxic Profiling of Annotated Libraries Using Quantitative High-Throughput Screening (AID 1296008); conditions: Five cell lines viability, CellTiter-Glo ATP luminescence, 48-72 h; max response: hits give low values; further: potency means the concentration at half of the fitted maximal effect
How it was run: (§1)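 Cytotoxicity was measured as CellTiter-Glo ATP luminescence, read after 10 min at room temperature. Compound treatment of the cells lasted 48 or 72 hr at 37 degrees Celsius in a qHTS format.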

HEK293 = experiment: as above; conditions: Five cell lines viability, CellTiter-Glo ATP luminescence, 48-72 h; max response: hits give low values
How it was run: as §1

HaCat [1] = experiment: as above; conditions: Five cell lines viability, CellTiter-Glo ATP luminescence, 48-72 h; max response: hits give low values
How it was run: as §1

NIH3T3 = experiment: as above; conditions: Five cell lines viability, CellTiter-Glo ATP luminescence, 48-72 h; max response: hits give low values
How it was run: as §1

HACAT [2] = experiment: qHTS assay to identify novel small-molecules to repurpose for Merkel cell carcinoma treatment (AID 1296009); conditions: MCC and control cell lines, CellTiter-Glo viability, 72 h; series mostly up to 44.8 µM
How it was run: (§2)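 After compound transfer in DMSO, plates were kept 72 hr at 37 degree celsius. Luminescent ATP signal from CellTiter-Glo served as viability measure, normalized against DMSO and no-cell controls.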

HEK293T = experiment: as above; conditions: MCC and control cell lines, CellTiter-Glo viability, 72 h
How it was run: as §2

MCC-13 = experiment: as above; conditions: MCC and control cell lines, CellTiter-Glo viability, 72 h; series mostly up to 46 µM
How it was run: as §2

MCC-26 = experiment: as above; conditions: MCC and control cell lines, CellTiter-Glo viability, 72 h; series mostly up to 46 µM
How it was run: as §2

P93_24 = experiment: qHTS profiling for inhibitors of Plasmodium falciparum proliferation (AID 504749); further: potency means the concentration at half of the fitted maximal effect; conditions: P. falciparum in erythrocytes, SYBR Green DNA, 72 h; series mostly up to 28.7 µM
How it was run: (§3)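 Three-day growth assay of blood-stage parasites in erythrocytes (0.3% parasitemia, 2.5% hematocrit) at 37 C, 5% CO2, quantified by SYBR Green DNA staining after overnight detergent lysis.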

P94_40 = experiment: as above; conditions: P. falciparum in erythrocytes, SYBR Green DNA, 72 h; series mostly up to 28.7 µM
How it was run: as §3

PAD = experiment: as above; conditions: P. falciparum in erythrocytes, SYBR Green DNA, 72 h; series mostly up to 28.7 µM
How it was run: as §3

PC15 = experiment: as above; conditions: P. falciparum in erythrocytes, SYBR Green DNA, 72 h; series mostly up to 28.7 µM
How it was run: as §3

PC26 = experiment: as above; conditions: P. falciparum in erythrocytes, SYBR Green DNA, 72 h; series mostly up to 28.7 µM
How it was run: as §3

PC49 = experiment: as above; conditions: P. falciparum in erythrocytes, SYBR Green DNA, 72 h; series mostly up to 28.7 µM
How it was run: as §3

SC27B = experiment: as above; conditions: P. falciparum in erythrocytes, SYBR Green DNA, 72 h; series mostly up to 28.7 µM
How it was run: as §3

TAB109 = experiment: as above; conditions: P. falciparum in erythrocytes, SYBR Green DNA, 72 h; series mostly up to 28.7 µM
How it was run: as §3

TAB113 = experiment: as above; conditions: P. falciparum in erythrocytes, SYBR Green DNA, 72 h; series mostly up to 28.7 µM
How it was run: as §3

TAB165 = experiment: as above; conditions: P. falciparum in erythrocytes, SYBR Green DNA, 72 h; series mostly up to 28.7 µM
How it was run: as §3

W2 = experiment: as above; conditions: P. falciparum in erythrocytes, SYBR Green DNA, 72 h; series mostly up to 28.7 µM
How it was run: as §3

KB-3-1 = experiment: Cytotoxic Profiling of Annotated Libraries Using Quantitative High-Throughput Screening (AID 1296008); conditions: Five cell lines viability, CellTiter-Glo ATP luminescence, 48-72 h; max response: hits give low values; further: potency means the concentration at half of the fitted maximal effect
How it was run: as §1

[3] = at 44.8 µM (top of the series) unless noted
Further: nearly all actives have a fitted effect of over 60% in size.

CC1(C)O[C@H]2CC(=O)OC[C@]23[C@H]2CC[C@@]4(C)[C@H](c5ccoc5)OC(=O)[C@H]5O[C@]54[C@]2(C)C(=O)C[C@@H]13
max response (CRL-7250): 2.33% and 4%
outcome (CRL-7250): inactive
max response (HEK293): -8.07%
outcome (HEK293): inactive
max response (HaCat [1]): -5.81%
outcome (HaCat [1]): inactive
max response (NIH3T3): -0.469% and 1.76%
outcome (NIH3T3): inactive
outcome (HACAT [2]): inactive
outcome (HEK293T; at 17.4 µM (top of the series)): inactive
outcome (HEK293T; at 44.8 µM (top of the series)): inactive
Potency (MCC-13): inactive
Potency (MCC-26): inactive

CCCNCC(O)COc1ccccc1C(=O)CCc1ccccc1 (configuration not stated)
Potency (P93_24): 501 nM (active)
Potency (P94_40): 316 nM (active)
Potency (PAD): 398 nM (active)
Potency (PC15): 708 nM (active)
Potency (PC26): 1690 nM (active)
Potency (PC49): 316 nM (active)
Potency (SC27B): 891 nM (active)
Potency (TAB109): 794 nM (active)
Potency (TAB113): 794 nM (active)
Potency (TAB165): 447 nM (active)
Potency (W2): 379 nM (active)
max response (CRL-7250): -5.96%
outcome (CRL-7250): inactive
Potency (HEK293): 21100 nM (active)
max response (HaCat [1]): -2.94%
outcome (HaCat [1]): inactive
max response (KB-3-1): -15.9% and 1.74%
max response (NIH3T3): -20.3% and -9.95%
outcome (HACAT [2]): inactive
Potency (MCC-13): inactive
Potency (MCC-26): inactive

O=C1N(c2ccccc2)c2ccccc2C1(Cc1ccncc1)Cc1ccncc1
Potency (P93_24): inactive
Potency (P94_40): inactive
Potency (PAD): inactive
Potency (PC15): inactive
Potency (PC26): inactive
Potency (PC49): inactive
Potency (SC27B): inactive
Potency (TAB109): inactive
Potency (TAB113): inactive
Potency (TAB165): inactive
Potency (W2): inactive
max response (CRL-7250): -6.52% and 2.8%
max response (HEK293): 2.06%
outcome (HEK293): inactive
max response (HaCat [1]): 2.97%
outcome (HaCat [1]): inactive
max response (KB-3-1): 0.123%
outcome (KB-3-1): inactive
max response (NIH3T3): -1.99% and -3.96%
outcome (HACAT [2]): inactive
outcome (HEK293T; [3]): inactive
Potency (MCC-13): inactive
Potency (MCC-26): inactive

C[C@](N)(Cc1ccc(O)c(O)c1)C(=O)O
Potency (P93_24): inactive
Potency (P94_40): inactive
Potency (PAD): inactive
Potency (PC15): inactive
Potency (PC26): inactive
Potency (PC49): inactive
Potency (SC27B): inactive
Potency (TAB109): inactive
Potency (TAB113): inactive
Potency (TAB165): inactive
Potency (W2): inactive
max response (CRL-7250): -8.13% and -6.61%
max response (HEK293): -6.72%
outcome (HEK293): inactive
max response (HaCat [1]): -5.55%
outcome (HaCat [1]): inactive
max response (KB-3-1): -5.5% and -5.11%
max response (NIH3T3): 4.4%
outcome (HACAT [2]): inactive
outcome (HEK293T; [3]): inactive
Potency (MCC-13): inactive
Potency (MCC-26): inactive

COc1ccc(C2CNC(=O)C2)cc1OC1CCCC1 (configuration not stated)
max response (CRL-7250): -1.68%
outcome (CRL-7250): inactive
max response (HEK293): 0.111%
outcome (HEK293): inactive
max response (HaCat [1]): -13.7%
outcome (HaCat [1]): inactive
max response (KB-3-1): 0.0275% and -1.99%
max response (NIH3T3): -5.87%
outcome (NIH3T3): inactive
outcome (HACAT [2]): inactive
outcome (HEK293T; [3]): inactive
Potency (MCC-13): inactive
Potency (MCC-26): inactive
